Among the data in PubChem BioAssay (EPA / NIEHS) are AC50 and outcome values, retold here.

Where “and” joins values, the source holds several entries; their conditions need not be identical. Identical values can stand only once. Calls of active or inactive are those of the source. How the source made its calls: active means hit-call score of the fitted dose curve at least 0.9, where 1 is the maximum; inactive means score below 0.9.

One may read the AC50 as the midpoint of the concentration-response curve, whichever way the signal moves.

Read-out in assay [1]: Interleukin-1 alpha (IL1a), IL1A (gene 3552)
Description: BSK_KF3CT_IL1a: BioMAP Diversity Plus: KF3CT Assay for Interleukin-1 alpha (IL1a) Biomarker Activity (AID 2283070). Particulars: primary human keratinocytes with fibroblasts; actives raise or lower the signal. In a few lines:
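Readout is IL-1a level by ELISA, compared bidirectionally with DMSO as baseline. Cells: human keratinocytes co-cultured with foreskin fibroblasts, harvested 24 h post-dose.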

Read-out in assay [2]: TIMP metallopeptidase inhibitor 2 (TIMP2), TIMP2 (gene 7077)
Put plainly: BSK_KF3CT_TIMP2: BioMAP Diversity Plus: KF3CT Assay for TIMP metallopeptidase inhibitor 2 (TIMP2) Biomarker Activity (AID 2283071). Particulars: primary human keratinocytes with fibroblasts; actives raise or lower the signal. The essentials:
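Chemicals were dosed onto human skin primary co-cultures of keratinocytes and foreskin fibroblasts, and TIMP-2 was measured by ELISA after 24 hours. Activity in either direction was fitted relative to DMSO.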

Read-out in assay [3]: Transforming growth factor beta 1 (TGFb1), TGFB1 (gene 7040)
Put plainly: BSK_KF3CT_TGFb1: BioMAP Diversity Plus: KF3CT Assay for Transforming growth factor beta 1 (TGFb1) Biomarker Activity (AID 2283072). Particulars: primary human keratinocytes with fibroblasts; actives raise or lower the signal. The essentials: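 KF3CT co-culture (keratinocytes + fibroblasts), 24 h exposure → TGF-b1 ELISA → bidirectional fit, DMSO = baseline. Parallel SRB total-protein staining (0.1% SRB, 10% TCA fixation, 560 nm) for cytotoxicity.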

Read-out in assay [4]: C-C motif chemokine 2 (Homo sapiens) (UniProt P13500)
Put plainly: BSK_KF3CT_MCP1: BioMAP Diversity Plus: KF3CT Assay for Monocyte Chemoattractant Protein 1 (MCP1/CCL2) Biomarker Activity (AID 2283073). Particulars: primary human keratinocytes with fibroblasts; actives raise or lower the signal. In a few lines:
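ELISA read-out of MCP-1, 24 h post-dose, in primary human skin keratinocytes co-cultured with fibroblasts. Parallel SRB staining monitors cytotoxicity; changes fitted both directions relative to DMSO.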

Read-out in assay [5]: Matrix Metallopeptidase 9 (MMP9), MMP9 (gene 4318)
Description: BSK_KF3CT_MMP9: BioMAP Diversity Plus: KF3CT Assay for Matrix Metallopeptidase 9 (MMP9) Biomarker Activity (AID 2283074).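 On AC50: MMP9 protein level quantified by ELISA in the co-culture.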 Particulars: primary human keratinocytes with fibroblasts; actives raise or lower the signal. The essentials: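 Values come from bidirectional fitting relative to DMSO of MMP-9 levels, which were measured by ELISA. Measurements were taken 24 h after chemical dosing of a keratinocyte and foreskin fibroblast co-culture.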

Read-out in assay [6]: urokinase plasminogen activator (uPA), PLAU (gene 5328)
Put plainly: BSK_KF3CT_uPA: BioMAP Diversity Plus: KF3CT Assay for urokinase plasminogen activator (uPA) Biomarker Activity (AID 2283075). Particulars: primary human keratinocytes with fibroblasts; actives raise or lower the signal. In a few lines:
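Values derive from bidirectional fitting against DMSO controls. Keratinocyte/foreskin fibroblast co-cultures received chemical; 24 h later uPA was detected by ELISA, with SRB total-protein staining in parallel wells for overt cytotoxicity.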

Read-out in a further assay: CD40, CD40 (gene 958)
Put plainly: BSK_LPS_CD40: BioMAP Diversity Plus: LPS Assay for CD40 Biomarker Activity (AID 2283076). Particulars: primary human HUVEC with PBMC; actives raise or lower the signal. The essentials:
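In the LPS system of human endothelial cells with peripheral blood mononuclear cells, CD40 levels were read by ELISA 24 h post-treatment. Signal changes in either direction were fitted against the DMSO baseline, with parallel SRB protein staining.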

Read-out in assay [7]: E-selectin (Homo sapiens) (UniProt P16581)
Description: BSK_LPS_Eselectin: BioMAP Diversity Plus: LPS Assay for Eselectin Biomarker Activity (AID 2283077). Particulars: primary human HUVEC with PBMC; actives raise or lower the signal. The essentials: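 E-selectin ELISA on LPS-stimulated endothelial cell/PBMC co-cultures, read 24 h post-treatment; gains and losses fitted against DMSO. Parallel SRB staining (0.1% SRB after 10% TCA fixation, 560 nm) flags overt cytotoxicity.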

Assay [8] can be described thus: BSK_LPS_SRB: Viability Assessment in the BioMAP Diversity Plus: LPS Assay (AID 2283079).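 Further: total protein by sulforhodamine B absorbance as a cytotoxicity measure; measured one day after compound addition; fitted in both directions against DMSO so loss or gain of signal counts.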 Particulars: primary human HUVEC with PBMC. In a few lines:
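SRB viability endpoint: cells fixed with 10% TCA, stained with 0.1% SRB, read at 560 nm, 24 h post-dose. HUVEC/PBMC co-culture; signal change in either direction scored relative to DMSO.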

Sequence of E-selectin (Homo sapiens) (P16581 whole entry, looked up): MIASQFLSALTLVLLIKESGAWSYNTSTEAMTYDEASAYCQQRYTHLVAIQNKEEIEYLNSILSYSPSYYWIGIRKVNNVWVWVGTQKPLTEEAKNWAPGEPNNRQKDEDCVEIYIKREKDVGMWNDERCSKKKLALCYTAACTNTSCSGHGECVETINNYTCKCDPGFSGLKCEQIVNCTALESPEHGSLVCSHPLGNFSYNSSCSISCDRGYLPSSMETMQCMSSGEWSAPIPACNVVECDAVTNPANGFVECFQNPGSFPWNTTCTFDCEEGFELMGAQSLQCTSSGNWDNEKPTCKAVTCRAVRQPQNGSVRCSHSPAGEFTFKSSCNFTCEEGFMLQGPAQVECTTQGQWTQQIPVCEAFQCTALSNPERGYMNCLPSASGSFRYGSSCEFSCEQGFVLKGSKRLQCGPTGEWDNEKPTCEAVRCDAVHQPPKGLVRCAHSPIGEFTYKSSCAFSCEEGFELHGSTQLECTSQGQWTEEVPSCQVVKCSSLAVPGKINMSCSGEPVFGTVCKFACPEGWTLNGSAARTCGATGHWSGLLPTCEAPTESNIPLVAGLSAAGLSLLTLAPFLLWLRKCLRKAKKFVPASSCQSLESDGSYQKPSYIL

With `CS/C(C)=N/OC(=O)N(C)SN(C)C(=O)O/N=C(\C)SC`, the AC50 in [1] was 17.8 µM (active); in assay [2], 14.5 µM (active); in [3], 13.3 µM (active); in [4] it was 12.6 µM (active); in assay [5], 17.1 µM (active); in assay [6], 16.9 µM (active). For the same compound, the AC50 with CD40, CD40 (gene 958) was 15.8 µM (active); in [7], 34.7 µM (active); in assay [8], 29.8 µM (active).

`Cc1c(F)c(F)c(COC(=O)C2C(/C=C(\Cl)C(F)(F)F)C2(C)C)c(F)c1F` (stereo unspecified): the outcome in [1], in [2], in assay [3], in assay [4], in assay [6] and in assay [7] was inactive. For the same compound, the outcome in [8] was inactive. Also, the AC50 in [5] is 2.72 µM (active); in the assay with CD40, CD40 (gene 958), 13.7 µM (active).

`CCCCNC(=O)OCC#CI`: the AC50 in assay [1] was 30.1 µM (active) and 20 µM (active); in assay [2] it was 32.5 µM (active) and 20.4 µM (active); in assay [3], 30.1 µM (active) and 14.9 µM (active); in [4], 32.8 µM (active) and 20 µM (active); in [5], 29.4 µM (active) and 13.7 µM (active); in assay [6], 29.6 µM (active) and 15.1 µM (active). The AC50 with CD40, CD40 (gene 958) was 13.6 µM (active) and 9.3 µM (active); in assay [7] it was 31.3 µM (active) and 29.8 µM (active); in [8], 26.7 µM (active).

With `C=CCC1=C(C)[C@@H](OC(=O)[C@@H]2[C@@H](C=C(C)C)C2(C)C)CC1=O`, the outcome in assay [1], in [2], in assay [3], in [4] and in assay [6] was inactive. For the same compound, the AC50 in assay [5] is 32.6 µM (active); with CD40, CD40 (gene 958) it was 29.2 µM (active); in [7] it was 32.4 µM (active); in assay [8], 36.2 µM (active).

In the case of `CON(C)C(=O)Nc1ccc(Cl)c(Cl)c1`, the result in assay [1], in assay [2], in assay [3], in assay [4], in [5] and in assay [6] was inactive. For the same compound, the outcome was “inactive” in the assay with CD40, CD40 (gene 958); “inactive” in assay [7]; “inactive” in assay [8].

Turning to `Cc1ccc(-c2c(Cl)nc(C#N)n2S(=O)(=O)N(C)C)cc1`, the result in assay [1], in assay [2], in assay [3], in assay [4] and in assay [6] was inactive. For the same compound, the AC50 is 6.7 µM (active) in assay [5]; 14.9 µM (active) with CD40, CD40 (gene 958); 39.2 µM (active) in assay [7]; 26 µM (active) in assay [8].

For `CCOc1cc(Oc2ccc(C(F)(F)F)cc2Cl)ccc1[N+](=O)[O-]`, the AC50 in assay [1] is 6.07 µM (active); in assay [8], 9.65 µM (active). For the same compound, the outcome in assay [2] is “inactive”; in assay [3], “inactive”; in assay [4] it was “inactive”; in assay [5] it was “inactive”; in assay [6], “inactive”; with CD40, CD40 (gene 958) it was “inactive”. Besides, the result in assay [7] was inactive.

With `COC(=O)c1ccccc1C(=O)OC`, the result in assay [1], in assay [2], in [3], in assay [4], in assay [5] and in assay [6] was inactive. In addition, the outcome in the assay with CD40, CD40 (gene 958) is “inactive”; in assay [7] it was “inactive”; in assay [8] it was “inactive”.

In the case of `Fc1ccc(Oc2ccnc3cc(Cl)cc(Cl)c23)cc1`, the outcome in [1], in assay [2], in assay [3], in [4] and in [6] was inactive. For the same compound, the AC50 in [5] is 12.9 µM (active); in the assay with CD40, CD40 (gene 958), 22.8 µM (active); in assay [7], 34.4 µM (active); in assay [8], 24 µM (active).

Take `CC1COC(Cn2cncn2)(c2ccc(Oc3ccc(Cl)cc3)cc2Cl)O1` (stereo unspecified): the AC50 in assay [1] is 38 µM (active); in assay [2], 26.7 µM (active); in assay [3], 34.5 µM (active); in assay [4], 34.4 µM (active); in assay [5], 31.1 µM (active); in [6], 33.9 µM (active). Besides, the AC50 was 17.3 µM (active) in the assay with CD40, CD40 (gene 958); 20 µM (active) in assay [7]; 28.8 µM (active) in assay [8].

With `CC(C)C1(C)N=C(c2nc3ccccc3cc2C(=O)O)NC1=O` (stereo unspecified), the outcome in assay [1], in [2], in [3], in assay [4], in assay [5] and in assay [6] was inactive. Besides, the outcome is “inactive” in the assay with CD40, CD40 (gene 958); “inactive” in [7]; “inactive” in assay [8].

`N#CC(CCc1ccc(Cl)cc1)(Cn1cncn1)c1ccccc1` (stereo unspecified): the result in [1], in assay [2], in [3], in assay [4], in assay [5] and in [6] was inactive. Further, the outcome in the assay with CD40, CD40 (gene 958) was “inactive”; in assay [7] it was “inactive”; in assay [8], “inactive”.

Regarding `CNC(=O)ON=CC(C)(C)SC`, in assay [1], the AC50 was 1.34 µM (active). For the same compound, the outcome in assay [2] is “inactive”; in assay [3], “inactive”; in assay [4], “inactive”; in [5] it was “inactive”; in [6] it was “inactive”; with CD40, CD40 (gene 958) it was “inactive”. Also, the result in [7] and in assay [8] was inactive.

For `CC(Oc1ccc(Cl)cc1Cl)C(=O)O` (stereo unspecified), the outcome in assay [1], in [2], in assay [3], in assay [4], in [5] and in assay [6] was inactive. Also, the outcome with CD40, CD40 (gene 958) was “inactive”; in [7], “inactive”; in [8], “inactive”.
